# Experimental data from PubChem BioAssay (NCI).
# This is part of a sample that, as a whole, favours compounds with a hit. Of some 83,000 tested, about 20% had one in any assay.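 96-well plates, one dose, 48 hours. Percent growth reported; active if below 10.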 A number with no mark means an inactive call. Calls of active or inactive are those of the source.
# Tests used:
# Assay in all cases: NCI-60 one-dose screen, 48 h (100 = growth as untreated, 0 = no growth, -100 = all killed)
# Conditions in all cases: 10 µM unless noted
# HCT-15 colon = system: HCT-15 colon
# HT29 colon = system: HT29 colon
# SNB-75 CNS = system: SNB-75 CNS
# SNB-19 CNS = system: SNB-19 CNS
# U251 CNS = system: U251 CNS
# PC-3 prostate = system: PC-3 prostate
# SK-MEL-5 melanoma = system: SK-MEL-5 melanoma
# UACC-62 melanoma = system: UACC-62 melanoma
# LOX IMVI melanoma = system: LOX IMVI melanoma
# SK-MEL-28 melanoma = system: SK-MEL-28 melanoma
Compound,growth (HCT-15 colon),growth (HT29 colon),growth (SNB-75 CNS),growth (SNB-19 CNS),growth (U251 CNS),growth (PC-3 prostate),growth (SK-MEL-5 melanoma),growth (UACC-62 melanoma),growth (LOX IMVI melanoma),growth (SK-MEL-28 melanoma)
Fc1cnccc1-c1nc2ccc3[nH]ncc3c2c2c1CCCC2,12.4%,25.4%,-25.5% (active),44.2%,29.6%,27.1%,29%,17.3%,22.8%,24.3%
Cc1ccc(S(=O)(=O)NC(CCC(=O)Nc2ccc(Cl)cc2)C(=O)Nc2ccc(Cl)cc2)cc1 (stereo not given),18.9%,14.2%,-17.2% (active),14.1%,12.5%,17.8%,21.2%,2.47% (active),6.06% (active),64.3%
CCSc1ccc([C@@H]2[C@@H](N)C(=O)N2c2cc(OC)c(OC)c(OC)c2)cc1,19.9%,12.1%,36.2%,32%,28.1%,28.5%,20%,33.9%,50.7%,61.6%
COc1ccc(Sc2[nH]c(C=O)c3ccccc23)cc1,63.1%,19.4%,6.71% (active),77.6%,76.6%,45%,70.1%,46.7%,70.3%,81.9%
C=C1NC(=O)C(C(C)CC)NC(=O)C2CSCC(NC(=O)CCC(=O)O)C(=O)NC(Cc3ccccc3)C(=O)NC(C)C(=O)NC(CC(C)CC)C(=O)NC(C(=O)NC(Cc3ccccc3)C(=O)N3CCCC3C(=O)N2)C(C)OC(=O)C(CO)NC(=O)C(C(O)COC)N(C)C(=O)C(C(C)C)NC(=O)C(CC(C)CC)NC1=O (stereo not given),15.8% [6 µM],4.74% [6 µM] (active),11.4% [6 µM],21.3% [6 µM],11.2% [6 µM],22.1% [6 µM],-44.8% [6 µM] (active),39.8% [6 µM],15.1% [6 µM],60.2% [6 µM]
C#CC[C@@H]1C[C@]2(C)[C@H]3CC=C4[C@H]5CC(C)(C)CC[C@]5(C(=O)NCCCCN)CC[C@@]4(C)[C@]3(C)CC[C@H]2C(C)(C)[C@H]1OC(C)=O,8.51% (active),5.83% (active),-79.9% (active),6.48% (active),-77.9% (active),27%,93.9%,106%,-70.2% (active),102%
CCOC(=O)C(Nc1ccccc1)C(=O)OCC,98.9%,106%,85%,105%,109%,88.1%,102%,104%,93.5%,111%
O=C(CS)OCC(COC(=O)CS)(COC(=O)CS)COC(=O)CS,85%,98.9%,74.5%,119%,103%,83.4%,102%,67.9%,70.5%,90.1%
COc1ccc(-c2nc3ccc(Cc4ccc5nc(-c6ccc(OC)cc6)[nH]c5c4)cc3[nH]2)cc1,77.1%,44.2%,92.9%,49%,16.9%,43.3%,13.5%,38.2%,15.7%,82.3%
O=C1Nc2ccccc2/C1=C/c1c[nH]c2ccccc12,63.9%,100%,62.1%,83.8%,76.2%,72.3%,94.2%,81.8%,75.2%,101%
CC(=O)c1c(O)c(C)c(O)c2c1OC1=CC(=O)/C(=C(/C)N)C(=O)C12C (stereo not given),83.3%,65.1%,91.5%,103%,94.7%,85.1%,88.4%,77.8%,86.6%,105%
CC(=O)OC1Oc2cc(C)c(C)cc2-c2oc(=O)c(-c3ccc(F)cc3)cc21 (stereo not given),46.6%,16.1%,77.9%,90.5%,53.5%,60.2%,55.2%,49.8%,60.2%,64.2%
Clc1cc(Br)ccc1-c1ccc(CNCC2CCNCC2)o1,55.1%,31.7%,9.93% (active),42.1%,16.9%,54.1%,61.5%,59.4%,23.4%,42.3%
COc1ccc(/C(=C\c2cc(OC)c(OC)c(OC)c2)C(=O)N2CCNCC2)cc1,104%,95.6%,83%,99.7%,94.6%,90.7%,93.4%,90%,87.5%,112%
Nc1cccc(S(=O)(=O)c2cccc(N)c2)c1,114%,110%,88.3%,133%,113%,92%,113%,102%,104%,126%
CN(C)CCOc1nc2c3ccncc3cc(-c3cccc(Cl)c3)c2c2cnccc12,22.1%,17%,39.8%,28.4%,28%,30.1%,10.8%,24.6%,5.79% (active),13.3%
COC(=O)C(C)NC1=C(Cl)C(=O)C(NC(C)C(=O)OC)=C(Cl)C1=O (stereo not given),92.6%,98.2%,86%,94%,98%,92%,79.2%,99.8%,91.1%,111%
O=Cc1ccc2nc(C(Cl)(Cl)Cl)ccc2c1,101%,102%,99.9%,102%,92.8%,98.4%,95%,106%,96.1%,105%
CC(=O)Nc1nonc1-c1nc2ccccc2n1Cc1ccc(C(C)(C)C)cc1,90.4%,74.1%,50.2%,80.1%,75.7%,28.6%,79.9%,81.6%,63%,101%
COc1ccc2nc(NC(=O)/C(=C/c3cc(OC)c(OC)c(OC)c3)c3ccc(OC)c(OC)c3)sc2c1,100%,88.4%,94.3%,102%,94.6%,86.8%,93%,90.5%,90.4%,105%
Cc1ccc(CSCc2ccc(C(=O)NC3CC3)o2)cc1,37.7%,27.9%,86%,98.8%,56.4%,74.2%,57.3%,50.5%,58.2%,100%
Cc1cc(N=Nc2ccc(-c3ccc(N=Nc4ccc(O)c(C(=O)O)c4)cc3)cc2)c(N)c(N=Nc2ccc(C(=O)O)cc2)c1N,74.8%,76.6%,82.5%,95.5%,88.4%,78.1%,87%,71.2%,93.9%,80.6%
COc1cc2cc(C(=O)Nc3ccccc3)c(N)nc2cc1OC,2.25% (active),-70.6% (active),15.5%,21.2%,-6.06% (active),17.7%,-95.1% (active),-85.3% (active),-93.3% (active),-98.3% (active)
CCOC(=O)C(=CNc1ccccc1Cl)C(=O)OCC,88.2%,89.1%,108%,97.1%,94.5%,95.8%,77.1%,72.4%,95.8%,116%
O=C(CCc1nc2sc3c(c2c(=O)[nH]1)CCC3)NCc1cn(-c2ccccc2)nc1-c1ccccc1,86%,83.3%,-59% (active),49.8%,44%,29.9%,72.5%,88.6%,44%,79.1%
CC(=O)c1nn(-c2ccccc2)/c(=N\N=C\c2coc3ccc(F)cc3c2=O)s1,101%,108%,73.4%,94.4%,100%,92.6%,98.3%,97.4%,95.2%,111%
Cc1ccc(NC(=O)c2nc(S(C)=O)oc2-c2ccc(F)cc2)cc1Nc1nccc(-c2cccnc2)n1 (stereo not given),0.45% (active),1.98% (active),95.6%,74.2%,39.2%,72.9%,68.3%,65%,-72.1% (active),76.5%
